Where “and” joins values, the source holds several entries; their conditions need not be identical. Equal entries are not always repeated. Records with an inconclusive call do not appear. Entries that show only a call come without a potency. A number with no mark means an inactive call. Calls of active or inactive are those of the source. Calls come from the whole dose curve; as a rule, active = well fitted cell-killing curve with a large enough effect in the repeat runs; inconclusive = weak or mixed curves, or effect the other way; inactive = flat fitted curve, though single readings scatter.
Tests used:
[1] = cAMP Responsive Elements (CRE) small molecule antagonists, cell-based qHTS assay: qHTS cell viability counter screen (AID 2060913); note: nearly all actives have a fitted effect of over 40% in size
Method in brief: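 CRE-bla HEK293T cells (2,000/well, 18 h) given compound plus NKH477 0.25 uM final for 3 h at 37C; viability counter-screen by CellTiter-Glo luminescence in same wells after 30 min.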

[2] = cAMP Responsive Elements (CRE) small molecule agonists, cell-based qHTS assay: qHTS cell viability counter screen (AID 2060914); note: nearly all actives have a fitted effect of over 50% in size
Method in brief: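 In the same wells as the reporter read, viability of CRE-bla HEK 293T cells was quantified by CellTiter-Glo luminescence after a 3 h compound exposure.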
Potency is the fitted concentration of half-maximal effect.

Row | Compound | Potency [1] | Potency [2] | viability change, negative = cytotoxic [1] | activity change, negative = cytotoxicity [2]
1 | CCN1C=CN(C)C1C (centres undefined) | inactive | inactive |  | 
2 | O=C(O)c1cccc(Cl)n1 | inactive | inactive |  | 
3 | C=C(C)[C@H]1CC=C(C)C(=O)C1 | inactive | inactive |  | 
4 | CCCCCCCCCCCCCCCC/C=C/C1CC(=O)OC1=O (centres undefined) | inactive | inactive |  | 
5 | CCCCCCCCCCCCCC[P+](CCCC)(CCCC)CCCC | 60.8 µM (active) and 28.5 µM (active) | 60.8 µM (active) and 61.1 µM (active) |  | 
6 | FC(F)(F)C(F)(F)C(F)(F)C(F)(F)C(F)(F)C(F)(F)C(F)(F)C(F)(F)Br | inactive | inactive |  | 
7 | CCN=C1C=CC(=C(c2ccc(N(CC)CC)cc2)c2ccc(N(CC)CC)cc2)c2ccccc21 | 48.3 µM (active) | 30.5 µM (active) |  | 
8 | CO[Si](OC)(OC)OC | inactive | inactive |  | 
9 | CO/N=C(/C(=O)N[C@@H]1C(=O)N2C(C(=O)[O-])=C(C[n+]3ccn4ncccc43)CS[C@H]12)c1nsc(N)n1 | inactive | inactive |  | 
10 | CCCCC/C=C/C=C/C=O | inactive | inactive |  | 
11 | CCn1nc(C)c2c1C(=O)NCC(c1ccc(O)cc1)=N2 | inactive | inactive |  | 
12 | CC/C=C\CCOC(=O)c1ccccc1O | inactive | inactive |  | 
13 | CCCCCCCC(=O)OC | inactive | inactive |  | 
14 | CC1=CC[C@H]2C[C@@H]1C2(C)C | inactive | inactive |  | 
15 | CC(COCC(C)OC(=O)c1ccccc1)OC(=O)c1ccccc1 (centres undefined) | inactive | inactive |  | 
16 | Cc1oc(-c2ccccc2)nc1CCC(=O)c1ccc(CC2SC(=O)NC2=O)cc1 (centres undefined) | inactive | inactive |  | 
17 | CC(C)(C)C1=CC(=O)C(C(C)(C)C)=CC1=O | inactive | inactive |  | 
18 | CC(=C(CCOC(=O)C(C)C)SSC(CCOC(=O)C(C)C)=C(C)N(C=O)Cc1cnc(C)nc1N)N(C=O)Cc1cnc(C)nc1N | inactive | inactive |  | 
19 | CC[C@@H]1C[C@H](N(Cc2cc(C(F)(F)F)cc(C(F)(F)F)c2)C(C)=O)c2cc(C(F)(F)F)ccc2N1C(=O)OC(C)C | inactive | inactive |  | 
20 | C[C@H](CS)C(=O)N1CCC[C@H]1C(=O)O | inactive | inactive |  | 
21 | C1CN(SSN2CCOCC2)CCO1 | inactive | inactive |  | 
22 | CN1[C@@H]2CC[C@H]1CC(OC(=O)C(O)c1ccccc1)C2 (some centres undefined) | inactive | inactive |  | 
23 | CC(=O)c1ccccc1N | inactive | inactive |  | 

Row | Compound | Potency [1] | Potency [2] | viability change, negative = cytotoxic [1] | activity change, negative = cytotoxicity [2]
24 | CC(C)C1OCCN1CCOC(=O)NCCCCCCNC(=O)OCCN1CCOC1C(C)C (centres undefined) | inactive | inactive |  | 
25 | c1ccc(CCNc2nc(-c3ccccc3)cs2)cc1 | inactive | inactive |  | 
26 | O=C(O)CN1C(=O)c2cccc3cccc(c23)C1=O | inactive | inactive |  | 
27 | CC(=O)N1C[C@H](O)C[C@H]1C(=O)O | inactive | inactive |  | 
28 | SC1CCCCC1 | inactive | inactive |  | 
29 | Cc1c(Nc2ncccc2C(=O)O)cccc1C(F)(F)F | inactive | inactive |  | 
30 | CCCOC(C(=O)OC1CCN(C)CC1)(c1ccccc1)c1ccccc1 | inactive | inactive |  | 
31 | CCN(CC)c1ccc2c(C)cc(=O)oc2c1 | inactive | inactive |  | 
32 | NCCS(=O)(=O)O | inactive | inactive |  | 
33 | CCCNCCC | inactive | inactive |  | 
34 | CCN(CC)CCOC(=O)C(Cc1cccc2ccccc12)CC1CCCO1 (centres undefined) | inactive | inactive |  | 
35 | Nc1cc(-c2ccncc2)c[nH]c1=O | inactive | inactive |  | 
36 | CCOC(=O)[C@H](C)O | inactive | inactive |  | 
37 | BrC1CCC(Br)C(Br)CCC(Br)C(Br)CCC1Br (centres undefined) | inactive | inactive |  | 
38 | Cc1cc(O)ccc1O | inactive | inactive |  | 
39 | CC(=O)Nc1ccc(/C=N/NC(N)=S)cc1 | inactive | inactive |  | 
40 | CCCCCCCCOc1ccc(C(=O)c2ccccc2)c(O)c1 | inactive | inactive |  | 
41 | Cc1ccc(C)c(S(=O)(=O)O)c1 | inactive | inactive |  | 
42 | O=C(O)c1cc2ccccc2cc1O | inactive | inactive |  | 
43 | Cc1ccc(C(=O)O)o1 | inactive | inactive |  | 
44 | CC(C)(C)c1ccc(C(=O)CCCCl)cc1 | inactive | inactive |  | 
45 | O=C(c1ccccc1O)c1ccccc1O | inactive | inactive |  | 
46 | CCCO[Si](OCCC)(OCCC)OCCC | inactive | inactive |  | 

Row | Compound | Potency [1] | Potency [2] | viability change, negative = cytotoxic [1] | activity change, negative = cytotoxicity [2]
47 | O=C(NS(=O)(=O)/C=C/c1cccs1)c1ccc(F)cc1Br | inactive | inactive |  | 
48 | O=C(O)/C=C/c1ccc(Cn2ccnc2)cc1 | inactive | inactive |  | 
49 | COc1ccc2cc([C@H](C)C(=O)O)ccc2c1 | inactive | inactive |  | 
50 | OCc1ccccn1 | inactive | inactive |  | 
51 | O=C(O)/C=C(\CC(=O)O)C(=O)O | inactive | inactive |  | 
52 | CC1CCC(C(C)(C)O)CC1 (centres undefined) | inactive | inactive |  | 
53 | CC#N | inactive | inactive |  | 
54 | COc1cc([C@@H]2c3cc4c(cc3[C@H](O)[C@H]3COC(=O)[C@H]23)OCO4)cc(OC)c1OC | inactive | inactive |  | 
55 | CNC(=S)N(C)C | inactive | inactive |  | 
56 | CCCCCCCCCCCO | inactive | inactive |  | 
57 | CCc1ccc(C(c2ccc(CC)cc2)C(Cl)Cl)cc1 | inactive | inactive |  | 
58 | OCCOc1cccc(OCCO)c1 | inactive | inactive |  | 
59 | OCCN(CCO)c1ccccc1 | inactive | inactive |  | 
60 | CCOC(=O)CC(C)O (centres undefined) | inactive | inactive |  | 
61 | O=C[O][Al]([O]C=O)[O]C=O | inactive | inactive |  | 
62 | CCCCC1=NC2(CCCC2)C(=O)N1Cc1ccc(-c2ccccc2-c2nn[nH]n2)cc1 | inactive | inactive |  | 
63 | C[C@@H](O)C(=O)O | inactive | inactive |  | 
64 | CCC1=C(C)CN(C(=O)NCCc2ccc(S(=O)(=O)NC(=O)NC3CCC(C)CC3)cc2)C1=O (centres undefined) | inactive | inactive |  | 
65 | COc1cc(NS(=O)(=O)c2ccc(N)cc2)nc(C)n1 | inactive | inactive |  | 
66 | CCOC(=O)C(C#N)=C(c1ccccc1)c1ccccc1 | inactive | inactive |  | 
67 | COc1cc(NS(=O)(=O)c2ccc(N)cc2)ncn1 | inactive | inactive |  | 
68 | OC[C@H]1O[C@@H](O[C@H]2[C@H](O)[C@@H](O)[C@H](O)O[C@@H]2CO)[C@H](O)[C@@H](O)[C@H]1O | inactive | inactive |  | 
69 | O=C(Cn1ccnc1[N+](=O)[O-])NCc1ccccc1 | inactive | inactive |  | 

Row | Compound | Potency [1] | Potency [2] | viability change, negative = cytotoxic [1] | activity change, negative = cytotoxicity [2]
70 | Cc1ccc([N+](=O)[O-])c(C)c1 | inactive | inactive |  | 
71 | O=C1CCC(C2CCCCC2)CC1 | inactive | inactive |  | 
72 | CCC(=O)c1ccc(O)cc1 | inactive | inactive |  | 
73 | CC(=O)OCC(=O)[C@@]1(O)CC[C@H]2[C@@H]3CCC4=CC(=O)C=C[C@]4(C)[C@@]3(F)[C@@H](O)C[C@@]21C | inactive | inactive |  | 
74 | Cc1ccc(C(C)NC(=O)[C@@H](NC(=O)OC(C)C)C(C)C)cc1 (some centres undefined) | inactive | inactive |  | 
75 | CCC(=O)OCCOc1ccccc1 | inactive | inactive |  | 
76 | O=C(O)/C=C/c1cnc[nH]1 | inactive | inactive |  | 
77 | CC(C)=CCCC(C)CC=O (centres undefined) | inactive | inactive |  | 
78 | CCOc1nc(F)cc2nc(S(=O)(=O)Nc3c(Cl)cccc3C(=O)OC)nn12 | inactive | inactive |  | 
79 | Nc1c(Br)cc([N+](=O)[O-])cc1Br | inactive | inactive |  | 
80 | OC1(c2ccccc2)CCNCC1 | inactive | inactive |  | 
81 | COc1ccc(C(=O)c2ccc(OC)cc2O)c(O)c1 | inactive | inactive |  | 
82 | O=S1(=O)CCCO1 | inactive | inactive |  | 
83 | CN(C)CCCN | inactive | inactive |  | 
84 | Cc1c(C)c2c(c(C)c1OC(=O)c1cccnc1)CC[C@@](C)(CCC[C@H](C)CCC[C@H](C)CCCC(C)C)O2 | inactive | inactive |  | 
85 | COC(=O)Nc1nc2ccc(C(=O)c3cccs3)cc2[nH]1 | inactive | inactive |  | 
86 | CCCCOC(=O)c1ccccc1C(=O)OCC(CC)CCCC (centres undefined) | inactive | inactive |  | 
87 | FC(F)(F)C(F)(F)C(F)(F)C(F)(F)C(F)(F)C(F)(F)C(F)(F)C(F)(F)C(F)(F)C(F)(F)F |  |  | 10.4% [at 8.39 µM] | -0.902% [at 8.39 µM]
88 | CCCc1ccc(O)cc1 | inactive | inactive |  | 
89 | O=C(O)Cc1ccc(OCCNC[C@H](O)c2ccccc2)cc1 | inactive | inactive |  | 
90 | O=S1(=O)CC(Cl)(Cl)C(Cl)(Cl)C1 | 15.4 µM (active) | 34.4 µM (active) |  | 
91 | COc1cccc([C@H](O)C2CCN(CCc3ccc(F)cc3)CC2)c1OC | inactive | inactive |  | 
92 | CCCCCCCCCCCCCCCC(=O)OC |  |  | 14.8% [at 18.9 µM] | -20.6% [at 18.9 µM]

Row | Compound | Potency [1] | Potency [2] | viability change, negative = cytotoxic [1] | activity change, negative = cytotoxicity [2]
93 | COc1ccccc1N1CCN(CC(O)COc2cccc3ccccc23)CC1 (centres undefined) | inactive | inactive |  | 
94 | CC1(C)CC(N=C=O)CC(C)(CN=C=O)C1 (centres undefined) | inactive | inactive |  | 
95 | C[Si](C)(C)C | inactive | inactive |  | 
96 | O=C(OCC(O)CO)c1ccccc1Nc1ccnc2cc(Cl)ccc12 (centres undefined) | inactive | inactive |  | 
97 | CCN(CC)CCCC(C)Nc1c2ccc(Cl)cc2nc2ccc(OC)cc12 (centres undefined) | inactive | inactive |  | 
98 | COc1ccc(N)c(C)c1 | inactive | inactive |  | 
99 | CC1COc2c(N3CCN(C)CC3)c(F)cc3c(=O)c(C(=O)O)cn1c23 (centres undefined) | inactive | inactive |  | 
100 | CC(C)(C)CC(C)(C)c1ccccc1O | 61.4 µM (active) | 61.4 µM (active) |  | 
101 | CC(CCl)OP(=O)(OC(C)CCl)OC(C)CCl (centres undefined) | inactive | inactive |  | 
102 | O=c1cccccc1O | inactive | inactive |  | 
103 | CC(C)=CC(C)(C)C | inactive | inactive |  | 
104 | CCC(C)S (centres undefined) |  |  | 3.82% [at 3.27 µM] | 5.15% [at 3.27 µM]
105 | C[C@H]1[C@H]2CC[C@H]3[C@@H]4CC=C5C[C@@H](N(C)C)CC[C@]5(C)[C@H]4CC[C@]23CN1C | inactive | inactive |  | 
106 | CCCCC(CC)C(=O)OC(C)C (centres undefined) | inactive | inactive |  | 
107 | O=C(O)Cc1cc(I)c(Oc2ccc(O)c(I)c2)c(I)c1 | inactive | inactive |  | 
108 | CCCCc1ccc2cccc(S(=O)(=O)O)c2c1 | inactive | inactive |  | 
109 | O=c1[nH]cnc2[nH]ncc12 | inactive | inactive |  | 
110 | CC(COc1ccccc1)NN (centres undefined) | inactive | inactive |  | 
111 | C1CNCCN1 | inactive | inactive |  | 
112 | CCc1c2c(nc3ccc(OC(=O)N4CCC(N5CCCCC5)CC4)cc13)-c1cc3c(c(=O)n1C2)COC(=O)[C@]3(O)CC | inactive | inactive |  | 

From PubChem BioAssay (Tox21)
